Results from PubChem BioAssay AID1159580 (chemical genetic matrix, 2015).
“And” between values parts separate entries of the source, which are not always exact repeats. Identical values can stand only once. Screen size: about 5,500 compounds; about 2,000 (36%) were called active. Roughly 18% stayed inconclusive and do not appear here. Cut-off read from the data, not from the text of the source: active = normalized growth mostly below about 0.91 (no sharp cut-off); inconclusive = no clear call, values can overlap the other calls; inactive = mostly above about 0.92. The list shows a part of the results.

Test: chemical genetic growth profiling, strain panel (AID 1159580);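 note: tested at 20 µM; growth read once vehicle control cultures reached saturation at 30 °C; 1 = growth at the plate median or of vehicle wells; lower values mean less growth of the strain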
Conditions: growth OD

Measured: normalized growth

O=C(O)Cc1cc(I)c(Oc2cc(I)c(O)c(I)c2)c(I)c1
inactive: S. cerevisiae deletion strains, locus YAL013W, strain DEP1, stronger effect = lower value 0.948 | S. cerevisiae deletion strains, locus YBR021W, strain FUR4, stronger effect = lower value 1.03 | S. cerevisiae deletion strains, locus YBR229C, strain ROT2, stronger effect = lower value 0.936 | S. cerevisiae deletion strains, locus YCL029C, strain bik1, stronger effect = lower value 0.96 | S. cerevisiae deletion strains, locus YDL035C, strain GPR1, stronger effect = lower value 0.982 | S. cerevisiae deletion strains, locus YDL074C, strain BRE1, stronger effect = lower value 0.942 | S. cerevisiae deletion strains, locus YDL101C, strain DUN1, stronger effect = lower value 0.955 | S. cerevisiae deletion strains, locus YDL134C, strain PPH21, stronger effect = lower value 0.968 | S. cerevisiae deletion strains, locus YDL185W, strain tfp1, stronger effect = lower value 0.931 | S. cerevisiae deletion strains, locus YDL192W, strain arf1, stronger effect = lower value 0.957 | S. cerevisiae deletion strains, locus YDR101C, strain arx1, stronger effect = lower value 0.979 | S. cerevisiae deletion strains, locus YDR150W, strain NUM1, stronger effect = lower value 0.943 | S. cerevisiae deletion strains, locus YDR162C, strain NBP2, stronger effect = lower value 0.847 | S. cerevisiae deletion strains, locus YDR318W, strain mcm21, stronger effect = lower value 0.98 | S. cerevisiae deletion strains, locus YDR388W, stronger effect = lower value 0.955 | S. cerevisiae deletion strains, locus YDR502C, strain sam2, stronger effect = lower value 0.957 | S. cerevisiae deletion strains, locus YEL061C, strain CIN8, stronger effect = lower value 0.964 | S. cerevisiae deletion strains, locus YER110C, stronger effect = lower value 0.973 | S. cerevisiae deletion strains, locus YER155C, strain BEM2, stronger effect = lower value 0.97 | S. cerevisiae deletion strains, locus YER167W, strain BCK2, stronger effect = lower value 0.97 | S. cerevisiae deletion strains, locus YGL078C, strain dbp3, stronger effect = lower value 0.94 | S. cerevisiae deletion strains, locus YGL086W, strain mad1, stronger effect = lower value 0.982 | S. cerevisiae deletion strains, locus YGL248W, strain PDE1, stronger effect = lower value 0.965 | S. cerevisiae deletion strains, locus YGR078C, strain PAC10, stronger effect = lower value 0.958 | S. cerevisiae deletion strains, locus YGR135W, strain pre9, stronger effect = lower value 0.942 | S. cerevisiae deletion strains, locus YGR229C, strain SMI1, stronger effect = lower value 0.973 | S. cerevisiae deletion strains, locus YGR252W, strain gcn5, stronger effect = lower value 1.06 | S. cerevisiae deletion strains, locus YHR079C, strain IRE1 (second series), stronger effect = lower value 0.973 | S. cerevisiae deletion strains, locus YHR094C, strain hxt1, stronger effect = lower value 0.956 | S. cerevisiae deletion strains, locus YHR129C, strain ARP1, stronger effect = lower value 0.976 | S. cerevisiae deletion strains, locus YHR200W, strain rpn10, stronger effect = lower value 0.959 | S. cerevisiae deletion strains, locus YIL066C, strain RNR3, stronger effect = lower value 0.97 | S. cerevisiae deletion strains, locus YIL073C, strain SPO22, stronger effect = lower value 1.02 | S. cerevisiae deletion strains, locus YIL125W, strain kgd1, stronger effect = lower value 0.944 | S. cerevisiae deletion strains, locus YIR030C, strain dcg1, stronger effect = lower value 0.939 | S. cerevisiae deletion strains, locus YJL095W, strain BCK1, stronger effect = lower value 0.924 and 0.892 | S. cerevisiae deletion strains, locus YJL134W, strain LCB3, stronger effect = lower value 0.954 | S. cerevisiae deletion strains, locus YJL168C, strain set2, stronger effect = lower value 0.942 | S. cerevisiae deletion strains, locus YJL187C, strain SWE1 (second series), stronger effect = lower value 0.949 | S. cerevisiae deletion strains, locus YJR043C, strain POL32, stronger effect = lower value 1.06 | S. cerevisiae deletion strains, locus YJR066W, strain TOR1, stronger effect = lower value 0.864 | S. cerevisiae deletion strains, locus YJR075W, strain HOC1, stronger effect = lower value 1 | S. cerevisiae deletion strains, locus YKL009W, strain mrt4, stronger effect = lower value 0.945 | S. cerevisiae deletion strains, locus YKL190W, strain CNB1, stronger effect = lower value 0.946 | S. cerevisiae deletion strains, locus YKR001C, strain vps1, stronger effect = lower value 0.931 | S. cerevisiae deletion strains, locus YLR039C, strain RIC1, stronger effect = lower value 0.817 | S. cerevisiae deletion strains, locus YLR058C, strain SHM2, stronger effect = lower value 0.959 | S. cerevisiae deletion strains, locus YLR102C, strain apc9, stronger effect = lower value 0.935 | S. cerevisiae deletion strains, locus YLR262C, strain YPT6, stronger effect = lower value 0.749 | S. cerevisiae deletion strains, locus YLR268W, strain sec22, stronger effect = lower value 0.963 | S. cerevisiae deletion strains, locus YLR330W, strain CHS5, stronger effect = lower value 0.967 | S. cerevisiae deletion strains, locus YLR342W, strain FKS1 (second series), stronger effect = lower value 1.02 | S. cerevisiae deletion strains, locus YLR371W, strain rom2, stronger effect = lower value 0.987 | S. cerevisiae deletion strains, locus YLR418C, strain cdc73, stronger effect = lower value 0.911 | S. cerevisiae deletion strains, locus YML016C, strain PPZ1, stronger effect = lower value 0.95 | S. cerevisiae deletion strains, locus YML032C, strain rad52, stronger effect = lower value 0.983 | S. cerevisiae deletion strains, locus YML124C, strain tub3, stronger effect = lower value 0.951 | S. cerevisiae deletion strains, locus YMR078C, strain ctf18, stronger effect = lower value 0.96 | S. cerevisiae deletion strains, locus YMR223W, strain ubp8, stronger effect = lower value 1.01 | S. cerevisiae deletion strains, locus YMR263W, strain SAP30, stronger effect = lower value 0.944 | S. cerevisiae deletion strains, locus YMR307W, strain GAS1, stronger effect = lower value 1.07 | S. cerevisiae deletion strains, locus YNL067W, strain RPL9B, stronger effect = lower value 0.969 | S. cerevisiae deletion strains, locus YNL128W, strain TEP1, stronger effect = lower value 0.952 | S. cerevisiae deletion strains, locus YNL153C, strain GIM3, stronger effect = lower value 0.951 | S. cerevisiae deletion strains, locus YNL183C, strain NPR1, stronger effect = lower value 0.829 | S. cerevisiae deletion strains, locus YNL233W, strain BNI4, stronger effect = lower value 0.968 | S. cerevisiae deletion strains, locus YNL250W, strain rad50, stronger effect = lower value 0.923 | S. cerevisiae deletion strains, locus YNL271C, strain bni1, stronger effect = lower value 0.942 | S. cerevisiae deletion strains, locus YNL298W, strain CLA4, stronger effect = lower value 0.952 | S. cerevisiae deletion strains, locus YNL307C, strain MCK1, stronger effect = lower value 0.982 | S. cerevisiae deletion strains, locus YNL322C, strain KRE1, stronger effect = lower value 0.962 | S. cerevisiae deletion strains, locus YNR052C, strain pop2, stronger effect = lower value 0.973 | S. cerevisiae deletion strains, locus YOL006C, strain TOP1, stronger effect = lower value 0.862 | S. cerevisiae deletion strains, locus YOL012C, strain htz1 0.639 | S. cerevisiae deletion strains, locus YOL147C, strain pex11, stronger effect = lower value 0.965 | S. cerevisiae deletion strains, locus YOR061W, strain CKA2, stronger effect = lower value 0.929 | S. cerevisiae deletion strains, locus YOR069W, strain VPS5, stronger effect = lower value 0.962 | S. cerevisiae deletion strains, locus YOR136W, strain idh2, stronger effect = lower value 0.997 | S. cerevisiae deletion strains, locus YOR144C, strain elg1, stronger effect = lower value 0.947 | S. cerevisiae deletion strains, locus YOR184W, strain ser1, stronger effect = lower value 1.03 | S. cerevisiae deletion strains, locus YOR316C, strain cot1, stronger effect = lower value 0.941 | S. cerevisiae deletion strains, locus YPL055C, strain LGE1, stronger effect = lower value 0.922 | S. cerevisiae deletion strains, locus YPL241C, strain CIN2, stronger effect = lower value 0.953 | S. cerevisiae deletion strains, locus YPR119W, strain clb2, stronger effect = lower value 0.95 | S. cerevisiae deletion strains, locus YPR141C, strain kar3, stronger effect = lower value 0.924 | S. cerevisiae deletion strains, locus YPR167C, strain met16, stronger effect = lower value 0.98 | S. cerevisiae deletion strains, strain wtn01, stronger effect = lower value 0.95 | S. cerevisiae strains, strain wild type, stronger effect = lower value 0.96
0.989 (inactive) and 0.84 (active): S. cerevisiae deletion strains, locus YHR030C, strain SLT2, stronger effect = lower value
active: S. cerevisiae deletion strains, locus YHR079C, strain IRE1, stronger effect = lower value 0.762 | S. cerevisiae deletion strains, locus YKL068W, stronger effect = lower value 0.917 | S. cerevisiae deletion strains, locus YKL085W, strain MDH1 (second series), stronger effect = lower value 0.924 | S. cerevisiae deletion strains, locus YKL085W, strain MDH1, stronger effect = lower value 0.924 | S. cerevisiae deletion strains, locus YLR113W, strain HOG1, stronger effect = lower value 0.418 | S. cerevisiae deletion strains, locus YOR231W, strain MKK1, stronger effect = lower value 0.67 | S. cerevisiae deletion strains, locus YPL256C, strain CLN2, stronger effect = lower value 0.679 | S. cerevisiae deletion strains, locus YPR163C, strain tif3, stronger effect = lower value 0.719
